Sfp PPTase inh: qHTS Assay for Inhibitors of Bacillus subtilis Sfp phosphopantetheinyl transferase (PPTase); Potency, µM, inactives show largest response in the series, negative = inhibition, actives largely listed as inhibitors; hit rate 3.5% among 310,000; AID 1490, 2009; Biochemical Sfp PPTase activity, qHTS; 4'-phosphopantetheinyl transferase ffp (Bacillus subtilis), Q9F4F7;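 also: the enzyme is Sfp with the accession as filed and its product quenches rhodamine fluorescence; 0% = enzyme reaction without inhibitor and -100% = no enzyme wells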
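Step 1, compound plus 15 nM Sfp-PPTase, 15 min, room temperature. Step 2, add rhodamine-CoA (5 uM) and BHQ-2-YbbR (12.5 uM). Step 3, read 525/598 nm fluorescence at 0 and 30 min.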
TrxR1 inh: qHTS Assay for Inhibitors of Mammalian Selenoprotein Thioredoxin Reductase 1 (TrxR1): qHTS; Thioredoxin reductase 1, cytoplasmic (Rattus norvegicus), O89049; recombinant rTrxR1, NADPH fluorescence consumption, selenite substrate; Potency, µM (top dose mostly 114 µM), inactives show top-dose activity change, negative = inhibition, most hits filed as inhibitors; hit rate 1% among 390,000; AID 588453, 2011; also: nearly all actives have a fitted effect of over 65% in size
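Rat TrxR1 (90 nM in the dispensed reagent) was pre-reduced with 400 uM NADPH for 5 min at room temperature, then incubated with compound for 15 min. After 400 uM selenite was added, NADPH fluorescence (Ex 340/Em 450 nm) was followed for 8 min.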
TrxR1 substrate: qHTS Assay for Substrates of Mammalian Selenoprotein Thioredoxin Reductase 1 (TrxR1): qHTS. Potency, µM (titrated, usually from 114 µM), inactives show top-dose activity change, negative = substrate turnover. hit rate 0.01% among 390,000. Thioredoxin reductase 1, cytoplasmic (Rattus norvegicus), O89049. purified TrxR1 substrate turnover, NADPH consumption readout; also: nearly all actives have a fitted effect of over 50% in size
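Rat TrxR1, dispensed at 90 nM, was prereduced with 400 uM NADPH (final) for 5 min at ~22 deg C, then incubated with compound 15 min before 400 uM selenite. A first-read NADPH fluorescence drop versus no-compound background flagged substrates.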
mIDH1 inhibitor: qHTS for Inhibitors of mutant isocitrate dehydrogenase 1 (IDH1): qHTS. Isocitrate dehydrogenase [NADP] cytoplasmic (Homo sapiens), O75874. IDH1-R132H enzyme, NADPH consumption, diaphorase/resazurin fluorescence. Potency, µM (highest dose often 76.6 µM), inactives show at the highest dose activity change, negative = inhibition, most hits filed as inhibitors. hit rate 0.093% among 390,000. AID 602179, 2012; also: nearly all actives have a fitted effect of over 65% in size
Target sequence (O75874 whole entry R132H, stated change not applied): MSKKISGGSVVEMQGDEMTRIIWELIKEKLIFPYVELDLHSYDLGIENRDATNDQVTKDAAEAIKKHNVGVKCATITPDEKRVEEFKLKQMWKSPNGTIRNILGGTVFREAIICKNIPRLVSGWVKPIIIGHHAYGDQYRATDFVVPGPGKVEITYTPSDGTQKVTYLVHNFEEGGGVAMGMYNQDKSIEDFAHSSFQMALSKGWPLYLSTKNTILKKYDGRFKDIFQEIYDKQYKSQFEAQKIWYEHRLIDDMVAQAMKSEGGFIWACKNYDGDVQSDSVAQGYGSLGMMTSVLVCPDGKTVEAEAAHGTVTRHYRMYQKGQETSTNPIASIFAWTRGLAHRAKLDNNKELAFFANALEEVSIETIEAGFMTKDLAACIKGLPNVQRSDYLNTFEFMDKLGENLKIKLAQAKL
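IDH1-R132H (0.5 ug/mL) preincubated 30 min with compound, then NADPH (0.016 mM) and alpha-KG (2 mM) added; 80 min at RT, pH 7.5. Remaining NADPH coupled via diaphorase/resazurin to fluorescence (540/590 nm); concentration-response curves normalized to no-enzyme control.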
VDR inh: Inhibitors of the vitamin D receptor (VDR): qHTS; Vitamin D3 receptor (Homo sapiens), P11473; Potency, µM, for inactives: max response, negative = inhibition, usual class: inhibitors; hit rate 0.93% among 400,000; VDR-SRC2-3 peptide fluorescence polarization, 2 h; AID 504847, 2011
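VDR–SRC2-3 interaction, FP format. Cmpds 23 nl via pintool, brief spin, 2 h ambient incubation.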
PLK1 PBD inh: qHTS for Inhibitors of PLK1-PDB (polo-like kinase 1 - polo-box domain): Primary Screen | Plk1 PBD binding of FITC phosphopeptide, fluorescence polarization | hit rate 2.8% among 360,000 | Potency, µM, for inactives: max response, negative = inhibition, usual class: inhibitors; also: series mostly up to about 57 µM; nearly all actives have a fitted effect of over 65% in size
* marks the source's active call; other numbers are inactive results; ? = inconclusive; nt = no result shown; ! = not active in a repeat; [ ] = another dose, or the depositor's remark. Sampled rows, rich in hits. Any-hit rate of the full collection: about 5.2%. Calls follow the shape of the dose curve; as a rule, active = well fitted curve in the direction sought with a large enough effect; inconclusive = small, poorly fitted or top-dose-only effect, or another doubt; inactive = no such curve, though single readings can be large; an effect the other way counts as inactive or inconclusive. Unless noted, % is scaled to controls: 0 for no effect and ±100 for the full control effect; potency is read from the fitted curve at half-maximal effect.

SMILES	Sfp PPTase inh	TrxR1 inh	TrxR1 substrate	mIDH1 inhibitor	VDR inh	PLK1 PBD inh
Cc1cc(C)n(-c2ccc(NN=C(C#N)C#N)cc2)n1	?	?	-11%	?	28µM*	-16%
CCOc1cc(C=C2C(=O)NC(=S)NC2=O)ccc1O	nt	-78%[57.1 µM]	-1%[2.29 µM]	-7%	?	6µM*
C/C(=N\Nc1cccc2ccccc12)c1c(O)n(Cc2ccccc2)c(=O)[nH]c1=O	?	45µM*	3%	5%	-15%	-16%
COC(=O)[C@@H]1C[C@@]2(O)[C@H](O)[C@H](O)[C@H](O)C[C@H]2N1Cc1cccnc1	10%	nt	nt	nt	nt	nt
COc1ccccc1C=C1C(=O)NC(=S)NC1=O	nt	?	8%	-6%	45µM*	24µM*
Cc1cc(/C=C2\C(=O)NC(=O)N(c3cccc(F)c3)C2=O)c(C)n1-c1cc(C(=O)O)cc(C(=O)O)c1	-21%	-46%	-16%	-3%	9%	?
COCC(C)OC(=O)c1c(N)n(Cc2ccco2)c2nc3ccccc3nc12 (stereo not given)	32µM*	-2%[57.1 µM]	106%[57.1 µM]	2%	-4%	-18%
CN(C)c1ccc([N+](=O)[O-])c([N+](=O)[O-])c1	nt	-34%	-12%	16%	-14%	-10%
CC(=O)C[C@@H](c1ccccc1)c1c(O)c2ccccc2oc1=O	-11%	nt	nt	nt	-3%	nt
CC(=O)C(Sc1ncnc2c1nnn2-c1ccc(F)cc1)C(=O)N(C)C (stereo not given)	10µM*	?	-7%	-1%	50µM*	24µM*
CCOC(=O)[C@]12Cc3ccccc3[C@H]1N(C)C(=O)c1cc(OC)ccc12	nt	nt	nt	nt	nt	13µM*
Cn1c(O)c(C(c2ccncc2)c2c(O)n(C)c(=S)n(C)c2=O)c(=O)n(C)c1=S	14%	7.9µM*	-9%	-5%	?	-27%
CCCCC/C=C\C/C=C\C/C=C\C/C=C\CCCC(=O)NCCCl	32µM*	nt	nt	nt	27%	nt
Cc1cccc(N2C(=O)/C(=C/N3CCN(C(=O)c4ccco4)CC3)C(=O)NC2=S)c1	?	-27%	-9%	-1%	16%	?
CN1C(=O)/C(=C\N2CCc3ccccc32)C(=O)NC1=S	35µM*	-60%	-7%	-3%	-1%	4%
O[C@H]1CCCC[C@H]1N1CCC(c2ccccc2)CC1	16%	nt	nt	nt	11%	nt
CCCCC/C=C\C/C=C\C/C=C\CCCCC(=O)NCCO	2%	nt	nt	nt	1%	nt
C[C@]12CCC3C(CCC4=C(Cl)C(=O)CC[C@@]43C)C1CCC2O (stereo not given in full)	6%	nt	nt	nt	?	nt
C[C@@]12CC[C@H]3[C@@H](CC[C@@H]4C[C@H]5S[C@H]5C[C@]43C)[C@H]1CC[C@H]2O	16%	nt	nt	nt	?	nt
CC(C)(C)c1cc([N+](=O)[O-])cc(C(C)(C)C)c1O	2%	-14%	-17%	1%	-29%	27µM*
CC(C)c1ccc(N2C(=O)NC(=O)/C(=C\c3cnc(-c4ccccc4)nc3)C2=O)cc1	45µM*	10µM*	8%[57.1 µM]	-4%	-22%	21µM*
CNC(CC(C)C)C(=O)NC1C(=O)NC(CC(N)=O)C(=O)NC2C(=O)NC3C(=O)NC(C(=O)NC(C(=O)O)c4cc(O)cc(O)c4-c4cc3ccc4O)C(O)c3ccc(c(Cl)c3)Oc3cc2cc(c3OC2OC(CO)C(O)C(O)C2OC2C[C@](C)(N)C(O)C(C)O2)Oc2ccc(cc2Cl)C1O (stereo not given in full)	nt	-8%	5%	11%	6%	2%
CN1C(CC(=O)c2ccccc2)CCCC1CC(O)c1ccccc1 (stereo not given)	7%	18%	10%	15%	89µM*!	-12%
